Cardio protect: modulators protecting cardiomyocytes from myocardial damage | H9c2 cardiomyocytes, H2O2 injury protection, ATPLite, 2 h | protection from H2O2 cell death, % at 20 µM | 360,000 compounds, 0.63% hits | AID 588492;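 active = compounds giving at least 50% protection of heart cells from peroxide-induced death in the single-dose screen, raw or plate-pattern-corrected value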;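 also: 0% = DMSO wells with peroxide and 100% = DMSO wells without peroxide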
PP5 primary: inhibitors of human protein phosphatase 5 (PP5). 320,000 compounds, 0.18% hits. P53041. inhibition, % at 6.7 µM. purified PP5c, OMFP substrate fluorescence. AID 1987;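 active = inhibition above the campaign's mean inhibition across all tested compounds plus 3 SD, cut at about 9.5% in these data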;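 also: 0% = DMSO only and 100% = 100 µM cantharidin control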
ATG4B inhibitor: blocks human ATG4B protease cleavage of LC3 substrate | ATG4B cleavage of LC3-PLA2, NBD-HPC fluorescence, 1 h | inhibition, % at 8.33 µM | 340,000 compounds, 0.51% hits | AID 504462; in the data active = inhibition above about 40%
Target sequence (Q9Y4P1 whole entry, looked up): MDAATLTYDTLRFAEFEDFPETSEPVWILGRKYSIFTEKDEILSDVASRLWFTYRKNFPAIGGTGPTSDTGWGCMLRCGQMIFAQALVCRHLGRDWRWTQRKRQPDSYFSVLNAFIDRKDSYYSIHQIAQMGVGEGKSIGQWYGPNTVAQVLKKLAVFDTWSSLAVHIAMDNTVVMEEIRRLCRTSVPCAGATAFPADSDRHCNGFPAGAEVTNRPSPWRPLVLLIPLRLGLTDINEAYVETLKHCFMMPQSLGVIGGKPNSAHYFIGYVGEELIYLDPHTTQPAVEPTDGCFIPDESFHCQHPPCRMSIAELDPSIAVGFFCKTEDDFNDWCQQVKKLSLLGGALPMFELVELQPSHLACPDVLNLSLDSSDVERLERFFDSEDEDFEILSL
PP1 counter: counter-screen for PP5 inhibitors: inhibitors of human PP1-alpha; P62136; 320,000 compounds, 0.9% hits; purified PP1alpha, OMFP fluorescence; AID 2235; inhibition, % at 6.7 µM;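 active = inhibition above the mean inhibition of all tested compounds plus 3 SD, computed separately for each screening campaign, cut at about 15% in these data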
ATG4B conf: ATG4B (human) inhibition, single-dose confirmed; shares compounds with ATG4B inhibitor; ATG4B protease fluorescent substrate cleavage assay; inhibition, % at 8.33 µM; 320 compounds, 92% hits; AID 504757; in the data active = inhibition above about 39%
PLA2 counter: inhibits human PLA2, flagging false ATG4B inhibitors; shares compounds with ATG4B inhibitor; purified PLA2, NBD-C6-HPC fluorescence, 45 min; inhibition, % at 8.33 µM; 1,600 compounds, 66% hits; in the data active = inhibition above about 50%
Target sequence (P04054 whole entry, looked up): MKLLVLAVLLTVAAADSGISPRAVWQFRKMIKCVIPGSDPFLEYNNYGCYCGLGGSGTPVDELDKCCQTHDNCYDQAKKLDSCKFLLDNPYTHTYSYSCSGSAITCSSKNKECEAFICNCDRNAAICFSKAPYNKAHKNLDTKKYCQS
Numbers without * were called inactive. Hits are enriched below; roughly 1.9% of the tested compounds scored in any of these assays.

How did CC(=O)NC(c1ccc(Cl)cc1)c1ccc2cccnc2c1O (centres undefined) do in these assays?
Cardio protect: 30; ATG4B inhibitor: -2

How did COC(=O)c1ccc(Nc2nnc(-c3ccc(C)c(S(=O)(=O)NCC4CCCO4)c3)c3ccccc23)cc1 (centres undefined) do in these assays?
Cardio protect: 19; PP5 primary: 3; ATG4B inhibitor: 10; PP1 counter: -1

Results for C=CCn1c(SCC(=O)Nc2cc(Cl)ccc2C(=O)O)nc2sc(C)c(C)c2c1=O ?
Cardio protect: -10; PP5 primary: 3; ATG4B inhibitor: 61*; PP1 counter: -1; PLA2 counter: 53*

What do the screens show for `COc1ccc(-c2ncncc2-c2csc(C)n2)c(O)c1OC`?
Cardio protect: 1; PP5 primary: -3; ATG4B inhibitor: -15; PP1 counter: 10

What do the screens show for `CC(NCC(=O)NCC(=O)Nc1ccc(F)cc1)c1cccc(C(F)(F)F)c1` (centres undefined)?
Cardio protect: -3; ATG4B inhibitor: 3

How did N=C1SC(c2ccccc2)C(=O)N1c1ncc(Cc2ccccc2)s1 (centres undefined) do in these assays?
Cardio protect: 43; PP5 primary: -1; ATG4B inhibitor: 56*; PP1 counter: 6; PLA2 counter: 24

What do the screens show for `COC(=O)c1ccc(CSc2nc3c(c(=O)n2-c2ccc(C)cc2)SCC3)o1`?
Cardio protect: -4; PP5 primary: 3; ATG4B inhibitor: 48*; PP1 counter: -4; PLA2 counter: 70*

What do the screens show for `CCCn1c(NC(=O)c2cccc(S(=O)(=O)N3CCCC3)c2)nc2ccccc21`?
Cardio protect: 99*; PP5 primary: -1; ATG4B inhibitor: 40; PP1 counter: 3; PLA2 counter: 57*

How did COC(=O)N/N=C/c1cn(Cc2c(Cl)cccc2Cl)c2ccccc12 do in these assays?
Cardio protect: -12; PP5 primary: 5; ATG4B inhibitor: 42*; PP1 counter: 2; PLA2 counter: 51*

Results for Fc1ccc(CNc2nc(-c3ccco3)cc(C(F)(F)F)n2)cc1 ?
Cardio protect: -16; PP5 primary: 4; ATG4B inhibitor: 41*; PP1 counter: 5; PLA2 counter: 52*

Results for Cc1cccc(C)c1OCC(O)Cn1c2ccccc2c2ccccc21 (centres undefined) ?
Cardio protect: -17; PP5 primary: 5; ATG4B inhibitor: 53*; PP1 counter: -2; PLA2 counter: 61*

Results for CC(C)C1=CC(=Nc2ccc(S(N)(=O)=O)cc2)C=C(C(C)C)C1=O ?
Cardio protect: -7; ATG4B inhibitor: -4

How did COc1cc2c(C#Cc3cccnc3)c(-c3ccsc3)oc(=O)c2cc1OC do in these assays?
Cardio protect: 49; ATG4B inhibitor: -11

How did Cc1ccc(C2CC(=O)Oc3cc(C)c(Br)c(C)c32)cc1 (centres undefined) do in these assays?
Cardio protect: -10; ATG4B inhibitor: -3

What do the screens show for `COc1cc(/C=N/NC(=O)c2cc(-c3ccccc3)nc3ccccc23)ccc1O`?
Cardio protect: 21; PP5 primary: 3; ATG4B inhibitor: -9; PP1 counter: 1

What do the screens show for `CC(C)(C)c1ccc(C(=O)Nc2ccccc2Cl)cc1`?
Cardio protect: -23; PP5 primary: -2; ATG4B inhibitor: 45*; PP1 counter: 3; PLA2 counter: 55*

How did COc1ccc(OC)c(NC(=O)c2nnn(Cc3ccccc3C)c2N)c1 do in these assays?
Cardio protect: -8; PP5 primary: 5; ATG4B inhibitor: 60*; PP1 counter: 13; PLA2 counter: 64*

What do the screens show for `N=C1/C(=C/c2cccs2)C(=O)N=C2SN=C(SCc3ccccc3)N12`?
Cardio protect: -17; PP5 primary: 0; ATG4B inhibitor: 50*; PP1 counter: -2; PLA2 counter: 62*

What do the screens show for `Cn1c(NC2CCCCC2)cc(=O)n(C)c1=O`?
Cardio protect: -3; PP5 primary: -2; ATG4B inhibitor: -6; PP1 counter: 5

What do the screens show for `CC(O)CNc1nc2sc3c(c2c(=O)n1CCc1ccccc1)CCCCC3` (centres undefined)?
Cardio protect: 16; PP5 primary: 3; ATG4B inhibitor: 41*; PP1 counter: 0; PLA2 counter: 55*

What do the screens show for `O=C(Nc1ccccn1)c1ccc([N+](=O)[O-])cc1Cl`?
Cardio protect: 0; PP5 primary: -2; ATG4B inhibitor: -6; PP1 counter: -3

Results for CCOC(=O)c1cn(C2CC2)c2c(F)c(F)c(F)cc2c1=O ?
Cardio protect: -4; PP5 primary: 0; ATG4B inhibitor: 2; PP1 counter: 7

Results for Cc1cc(NS(=O)(=O)c2ccc(NC(=O)Cc3cccs3)cc2)no1 ?
Cardio protect: -1; PP5 primary: 2; ATG4B inhibitor: -3; PP1 counter: -4

What do the screens show for `O=C(COC(=O)c1ccc(O)cc1)Nc1ccccc1`?
Cardio protect: 0; PP5 primary: 2; ATG4B inhibitor: -2; PP1 counter: -3

How did CN(C(=O)c1cccc(NC(=O)Cc2ccc(NC(=O)C3CCCN(C(=O)C4CC4)C3)cc2)c1)C1CCCC1 (centres undefined) do in these assays?
Cardio protect: -11; ATG4B inhibitor: -2

What do the screens show for `CCn1nccc1NC(=O)c1ccc2sc([C@@H]3O[C@H](CO)[C@H](O)[C@H](O)[C@H]3O)nc2c1`?
Cardio protect: 1

How did CCN1CCN(c2nn3c(=O)c4ccccc4nc3c3ccccc23)CC1 do in these assays?
Cardio protect: 38; PP5 primary: 2; ATG4B inhibitor: 6; PP1 counter: 2

How did CCCCCCCCOC(=O)c1c(CSC(=N)N)n(C)c2cc(Br)c(OC(C)=O)cc12 do in these assays?
Cardio protect: -18; PP5 primary: 3; ATG4B inhibitor: 40*; PP1 counter: 17*; ATG4B conf: 65*; PLA2 counter: 5

Results for Cc1ccc(S(=O)(=O)/N=C(/Nc2ccc(F)cc2F)c2ccccc2)cc1 ?
Cardio protect: -10; PP5 primary: 3; ATG4B inhibitor: 3; PP1 counter: 2

How did Cc1ccc(NC(=S)NC2CCSc3ccccc32)cc1C (centres undefined) do in these assays?
Cardio protect: -15; PP5 primary: 3; ATG4B inhibitor: 41*; PP1 counter: 5; PLA2 counter: 53*

Results for Cc1ccc(S(=O)(=O)N(CC(=O)Nc2cccc([N+](=O)[O-])c2)C2CCCCC2)cc1 ?
Cardio protect: -19; PP5 primary: 1; ATG4B inhibitor: 45*; PP1 counter: 5; PLA2 counter: 51*

How did O=C(O)CC/C(=C\c1ccccc1[N+](=O)[O-])c1nc2ccccc2s1 do in these assays?
Cardio protect: 4; PP5 primary: -1; ATG4B inhibitor: 53*; PP1 counter: -3; PLA2 counter: 51*

Source: PubChem BioAssay
